Screening data deposited in PubChem by National Center for Advancing Translational Sciences (NCATS).
D1 ag = human D1 receptor agonism; P21728; HEK293 T-REx D1 cells, calcium flux, agonist mode; activation, % at 2 µM; 360,000 tested, 1% active; AID 504660
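Agonism was scored from calcium flux recorded over 180 s (1 read/s) after pintool compound addition, following a 10-cycle baseline. Cells were inducible force-coupled HEK293 TREx D1, plated overnight at 30 C and loaded with no-wash calcium dye.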
D1 PAM = potentiators of human D1 dopamine receptor. potentiation, % at 10 µM. HEK293 TREx D1 cells, calcium flux, dopamine EC20 potentiation. AID 504651. 360,000 tested, 0.036% active; in the data active means potentiation above about 30%
D1 antagonist = antagonists of human D1 dopamine receptor | P21728 | HEK293 TREx D1 cells, calcium flux, dopamine EC80; stronger effect = lower value | activity change, negative = inhibition, % at 10 µM | 360,000 tested, 3.2% active; in the data active means activity change below about -30%
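Using tetracycline-induced force-coupled D1 Hek293 cells and a calcium dye, signals were followed for 180 s after compound, then for 180 s after EC80 dopamine, to detect inhibitors.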
TRHR enhancer = allosteric enhancers of human TRH receptor. P34981. TRHR cells, fluo-8 calcium fluorescence, EC20 TRH enhancement. enhancement, % at 2 µM. 360,000 tested, 0.66% active; in the data active means enhancement above about 30%
Target sequence (P34981 whole entry, looked up): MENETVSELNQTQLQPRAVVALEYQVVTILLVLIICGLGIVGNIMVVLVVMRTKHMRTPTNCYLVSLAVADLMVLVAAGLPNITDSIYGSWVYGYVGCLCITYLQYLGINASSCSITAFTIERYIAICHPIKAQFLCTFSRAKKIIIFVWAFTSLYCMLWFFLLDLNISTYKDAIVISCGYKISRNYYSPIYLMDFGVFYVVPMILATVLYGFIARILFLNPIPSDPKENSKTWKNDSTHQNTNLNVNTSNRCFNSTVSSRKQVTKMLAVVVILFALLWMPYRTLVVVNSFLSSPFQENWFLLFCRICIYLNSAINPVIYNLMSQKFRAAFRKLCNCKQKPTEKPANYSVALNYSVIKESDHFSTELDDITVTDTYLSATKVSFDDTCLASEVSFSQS
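Enhancer read-out: after compound pinning and an initial kinetic agonist-mode read, an EC20 of TRH (10 nM final) was injected and fluo-8 calcium signal (Ex 480/Em 530) followed at 1 s/cycle for 100 cycles in TRHR-expressing cells.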
TRHR ag = TRH receptor (human) agonism. AID 493084. P34981. TRHR cells, calcium flux fluo-8, FDSS agonist mode. 360,000 tested, 0.18% active. activation, % at 2 µM
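TRHR-expressing cells loaded with fluo-8 calcium dye; 23 nL library compound pin-transferred, kinetic FDSS fluorescence (Ex 480/Em 530) recorded about 180 s for agonist-induced calcium release, before a 10 nM TRH EC20 addition for potentiator mode.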
Numbers stand for hits; 0 = inactive; - = no result given. An excerpt weighted towards active compounds, which were near 4.7% of everything screened. Unless noted, no stated cut-off is given here; in the data, active means activation above about 30%; inactive means the rest.

SMILES	D1 ag	D1 PAM	D1 antagonist	TRHR enhancer	TRHR ag
O=C(O)CCc1ccc(-c2ccc(F)cc2)n1NC(=O)c1ccco1	0	0	-88.1	0	0
Cc1ccc(OC(=O)c2ccc(Br)o2)cc1	102	0	-48	0	0
O=C(Nc1cccnc1Cl)c1cc2ccccc2o1	0	0	0	0	0
Cc1nc(-c2cccc(S(=O)(=O)N3CCC(C(=O)NCc4ccccc4)CC3)c2)no1	0	0	0	0	0
CCOc1ccc(NC(=O)CCc2c(C)nc3c(-c4ccccc4)c(C)nn3c2C)cc1	0	0	0	48	0
Cc1cccc(NC(=O)CSc2nc3ccc(NC(=O)COc4ccc(Cl)cc4)cc3s2)c1	0	0	-32	0	0
Nc1nonc1-n1nnc(C(=O)N/N=C/c2ccncc2)c1CSc1ccc(Cl)cc1	0	0	0	0	0
S=C(NCCc1cccc(Cl)c1)NC1CCCCC1	0	0	-37.6	0	0
CC(C)CNc1nc(S(=O)(=O)c2ccccc2)c(Cl)s1	0	0	-36.9	0	0
Cc1cc(C)cc(-n2c(SCC(=O)NC3CCCCC3)nc3c([nH]c4ccccc43)c2=O)c1	0	0	0	0	0
COc1ccccc1CNC(=O)c1nn(C)c2c1CS(=O)(=O)c1ccccc1-2	0	0	0	0	0
CCOc1ccc(NC(=O)CSc2nnc(Cn3cnc([N+](=O)[O-])n3)n2CC)cc1	0	0	-38	0	0
CCOc1ccc(N(CC)S(=O)(=O)N2CCCC(C(=O)Nc3ccc(OC)c(OC)c3)C2)cc1 (stereo not drawn)	0	0	0	0	0
O=C(COC(=O)CNC(=O)c1ccccc1)Nc1cc(C(F)(F)F)ccc1Cl	0	0	0	0	0
CC(=O)Nc1nc(S(=O)(=O)c2ccc(C)cc2)c(Cl)s1	0	0	0	0	0
Cc1ccc(C)c(NC(=O)CSc2cn(CC(=O)N3CCCC3)c3ccccc23)c1	0	0	0	0	0
CCCNC(=O)C1CCC(Cn2c(=O)c3sccc3n(Cc3cccc(OC)c3)c2=O)CC1 (stereo not drawn)	0	0	0	53	0
Cc1cc2ccccc2c(=O)n1CC(=O)Nc1ccc2c(c1)OCCO2	0	0	0	30.6	0
CCC(C(=O)NCCc1c[nH]c2cc(OC)ccc12)c1ccccc1 (stereo not drawn)	0	0	-79.6	0	0
COc1ccc(Cl)cc1NC(=O)Cn1c(=O)n2nc(-c3ccccc3)nc2c2ccccc21	0	0	0	0	0
COCCOC(=O)c1c(C)oc2ccc(NS(=O)(=O)c3ccc(C)cc3)cc12	0	0	0	0	0
Cc1ccc(SCc2cc(=O)[nH]c(Nc3nc(C)c4cccc(C)c4n3)n2)cc1	0	0	0	0	0
CCCn1c2ccccc2c2cnn(CC(=O)Nc3cc(OC)c(OC)c(OC)c3)c(=O)c21	0	0	0	0	0
O=C(COC(=O)Cc1ccc(S(=O)(=O)N2CCOCC2)s1)NCCc1ccccc1	0	0	0	0	0
COc1cccc2sc(N(Cc3cccnc3)C(=O)c3ccc4c(c3)OCCO4)nc12	0	0	0	0	0
SMILES	D1 ag	D1 PAM	D1 antagonist	TRHR enhancer	TRHR ag
Cc1ccc(Cc2nc3ccccc3nc2SCC(=O)N2CCCc3ccccc32)cc1	0	0	0	0	0
N#Cc1c(C(F)(F)F)cc(-c2cccs2)nc1SCC(=O)Nc1ccc(Cl)cc1	81	0	0	0	0
CC#CC(=O)N1CCC(Oc2cccc(C(=O)NCc3ccccn3)c2)CC1	0	0	0	0	0
Nn1c(Nc2ccccc2)nc2ccccc21	0	0	0	0	0
CCOc1ccc(OCc2ccc(C(=O)N3CCCC(C)C3)cc2)cc1 (stereo not drawn)	0	0	-30	0	0
O=C(Nc1ccc(O)cc1)N1CCOCC1	0	0	-39.3	0	0
N#C/C(=C\c1cccs1)Sc1nc2ccccc2s1	0	0	-34.7	0	0
O=C(CSCc1ccc(F)cc1)N1CCc2c([nH]c3ccccc23)C1c1ccc(Cl)cc1 (stereo not drawn)	0	0	-31	0	0
O=C(Cn1c(=O)nc(-c2ccccc2F)c2cc(Cl)ccc21)Nc1ccccc1C(F)(F)F	0	0	0	0	0
COc1ccc(NC(=O)COC(=O)c2ccc(-n3cnnn3)cc2)cc1Cl	0	0	0	31	0
COc1ccccc1N1CCN(CCCC(=O)c2ccc(F)cc2)CC1	0	0	-80	0	0
N#Cc1nc(Cc2cccc3ccccc23)oc1NCCCn1ccnc1	0	0	0	0	0
N#Cc1ccc(C(=O)Nc2ccc(Cl)c(-c3nc4cc(Cl)ccc4o3)c2)c(F)c1	0	0	0	0	0
Cc1cc(C)nc(NC2=NCC(=O)N2c2ccc3c(c2)OCCO3)n1	0	0	-83.9	0	0
CCc1ccc(NS(=O)(=O)c2ccc3c(c2)oc(=O)n3C)cc1	0	0	-34	0	0
COc1ccc(C2(CCN=Cc3ccc(N(C)C)cc3)CCOC(C)(C)C2)cc1 (stereo not drawn)	0	0	-78	0	0
CCc1ccccc1-n1c(C)nc2cc(C(=O)NCCc3ccc(Cl)cc3)ccc21	0	0	0	0	0
Cc1ccc(SCc2ccc(C(=O)Nc3cccc([N+](=O)[O-])c3)cc2)cc1	0	0	-51	0	0
COc1ccc(N2CCN(c3ccc(-c4nc(-c5ccccc5C)no4)cc3[N+](=O)[O-])CC2)cc1	0	0	0	0	0
CCOc1ccc(S(=O)(=O)NCCc2sc3nc(-c4ccc(F)cc4)nn3c2C)cc1	0	0	-	0	0
CCOC(=O)C1=C(C)Nc2ccccc2N=C1NC(=O)Cc1ccc(Br)cc1	0	0	0	0	0
Cc1ccc(S(=O)(=O)Nc2ccc3c(c2)OCCO3)cc1	0	0	0	0	0
O=C(COC(=O)CSc1ccc([N+](=O)[O-])cc1)NCc1cccs1	0	0	-55	0	0
O=C(COC(=O)CCC(=O)c1ccc(F)cc1)Nc1cccc(S(=O)(=O)N2CCOCC2)c1	0	0	0	33	0
COc1ccc(C(F)(F)F)cc1NC(=O)C(OC(=O)CNC(=O)c1ccccc1)c1ccccc1 (stereo not drawn)	0	0	0	0	0
SMILES	D1 ag	D1 PAM	D1 antagonist	TRHR enhancer	TRHR ag
COc1ccccc1-c1c(C)nn2c(C)cc(C)nc12	0	0	-35.8	0	0
Fc1ccc(-n2ncc3c(NCCCn4ccnc4)ncnc32)cc1	0	0	0	0	0
COc1ccc(-n2cc(C(=O)OCc3ccc(Cl)cc3)c3ccccc3c2=O)cc1	0	0	0	0	0
CCC1SC(CC)C(=O)N(CC(=O)NCc2ccc(F)cc2)C1=O (stereo not drawn)	0	0	0	0	0
c1ccc(-n2c(Sc3cnccn3)nnc2-c2cccs2)cc1	0	0	0	31	0
Cn1nc(C(=O)NCc2cccs2)c2ccccc2c1=O	0	0	-41.1	0	0
O=C(Nc1ccncc1)C1CCN(S(=O)(=O)c2cccc(C(F)(F)F)c2)CC1	0	-	-44	0	0
COc1ccc(S(=O)(=O)c2cnc3cc(OC)c(OC)cc3c2N2CCCC(C)C2)cc1 (stereo not drawn)	0	0	0	0	0
COCCCNC(=O)C1CCN(c2nc(C)cc(C)n2)CC1	0	0	0	36	0
